Reference: the supplement of paper PMC11732987, “Enantioselective OTUD7B fragment discovery through chemoproteomics screening and high-throughput optimisation” (Communications Chemistry, 2025)

Key:
Assay in all cases: log2 ratio of Biotin-Ahx-Ub-VS probe labelling (fragment/DMSO); higher = less target engagement (more negative = stronger competition), active = hit call of the paper (q ≤ 0.05, log2 ratio ≤ -1)
Conditions in all cases: compound concentration: 200 uM; treatment time: 3 h
[1] = target: T1, ALG13 (UniProt Q9NP73)
T1 sequence (whole entry): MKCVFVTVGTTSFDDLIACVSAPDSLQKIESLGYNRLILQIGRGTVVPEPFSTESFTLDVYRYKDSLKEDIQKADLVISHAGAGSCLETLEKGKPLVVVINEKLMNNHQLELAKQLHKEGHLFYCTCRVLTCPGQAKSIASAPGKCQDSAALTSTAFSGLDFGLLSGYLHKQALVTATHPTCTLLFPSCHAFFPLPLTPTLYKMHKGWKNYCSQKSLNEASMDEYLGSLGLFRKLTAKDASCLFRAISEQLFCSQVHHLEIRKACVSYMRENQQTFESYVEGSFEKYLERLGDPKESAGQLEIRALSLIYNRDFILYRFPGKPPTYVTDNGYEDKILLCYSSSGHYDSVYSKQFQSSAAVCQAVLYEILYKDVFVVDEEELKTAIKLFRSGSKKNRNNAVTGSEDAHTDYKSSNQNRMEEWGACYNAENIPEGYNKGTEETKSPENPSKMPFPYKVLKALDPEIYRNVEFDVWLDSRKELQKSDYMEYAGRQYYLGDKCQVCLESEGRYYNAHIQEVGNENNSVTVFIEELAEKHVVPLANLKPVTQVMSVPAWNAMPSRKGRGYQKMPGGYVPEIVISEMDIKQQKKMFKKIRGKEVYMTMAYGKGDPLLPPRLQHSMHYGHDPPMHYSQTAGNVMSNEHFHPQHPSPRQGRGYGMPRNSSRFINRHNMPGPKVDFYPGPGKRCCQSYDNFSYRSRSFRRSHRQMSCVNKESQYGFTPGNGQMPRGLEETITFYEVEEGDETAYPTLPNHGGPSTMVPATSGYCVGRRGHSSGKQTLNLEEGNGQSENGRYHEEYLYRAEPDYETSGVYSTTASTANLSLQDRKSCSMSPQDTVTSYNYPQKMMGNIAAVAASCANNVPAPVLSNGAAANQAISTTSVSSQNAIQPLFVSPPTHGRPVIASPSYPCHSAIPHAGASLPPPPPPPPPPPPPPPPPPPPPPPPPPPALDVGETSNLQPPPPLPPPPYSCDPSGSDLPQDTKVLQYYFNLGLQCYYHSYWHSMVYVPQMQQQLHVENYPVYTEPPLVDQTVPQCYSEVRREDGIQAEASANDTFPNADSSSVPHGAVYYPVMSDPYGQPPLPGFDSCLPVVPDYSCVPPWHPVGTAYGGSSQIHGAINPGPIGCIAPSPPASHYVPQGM
Summary of the method: (§1)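 In triplicate, 495 µg of HEK293T lysate per sample was incubated with fragment at 200 µM or vehicle for 3 h. Biotin-Ahx-Ub-VS was then added to 0.5 µM final for 1 h, and labelled DUBs were captured with NeutrAvidin, digested with LysC and trypsin, and measured by diaPASEF LC-MS/MS. Data are average log2 fragment/vehicle ratios by unpaired t-test from global-median-normalised Spectronaut label-free quantities, restricted to proteins with ≥2 unique peptides.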

[2] = target: ATXN3 (UniProt P54252)
Summary of the method: as §1

[3] = target: T2, BAP1 (UniProt Q92560)
T2 sequence (whole entry): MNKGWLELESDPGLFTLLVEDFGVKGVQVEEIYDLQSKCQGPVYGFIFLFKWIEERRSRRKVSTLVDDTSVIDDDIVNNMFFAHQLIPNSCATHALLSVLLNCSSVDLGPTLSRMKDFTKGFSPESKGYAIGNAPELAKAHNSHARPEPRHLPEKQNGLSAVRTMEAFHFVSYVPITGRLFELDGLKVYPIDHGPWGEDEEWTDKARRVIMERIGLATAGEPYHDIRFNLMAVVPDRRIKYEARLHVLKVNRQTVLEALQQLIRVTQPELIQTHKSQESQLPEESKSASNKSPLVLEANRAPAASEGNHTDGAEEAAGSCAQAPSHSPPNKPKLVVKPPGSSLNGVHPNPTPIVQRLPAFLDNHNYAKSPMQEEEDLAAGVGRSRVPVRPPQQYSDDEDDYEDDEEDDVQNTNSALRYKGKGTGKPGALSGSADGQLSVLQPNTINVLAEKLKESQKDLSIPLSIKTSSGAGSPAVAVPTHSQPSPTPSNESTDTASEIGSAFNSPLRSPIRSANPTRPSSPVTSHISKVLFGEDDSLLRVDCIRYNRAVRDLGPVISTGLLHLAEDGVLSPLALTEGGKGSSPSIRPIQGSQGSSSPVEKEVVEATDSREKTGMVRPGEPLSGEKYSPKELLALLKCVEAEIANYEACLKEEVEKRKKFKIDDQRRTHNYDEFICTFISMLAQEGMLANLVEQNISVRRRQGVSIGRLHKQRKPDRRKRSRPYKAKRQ
Summary of the method: as §1

[4] = target: EIF3F (UniProt O00303)
Summary of the method: as §1

[5] = target: EIF3H (UniProt O15372)
Summary of the method: as §1

[6] = target: T3, FAM105A (UniProt Q9NUU6)
T3 sequence (whole entry): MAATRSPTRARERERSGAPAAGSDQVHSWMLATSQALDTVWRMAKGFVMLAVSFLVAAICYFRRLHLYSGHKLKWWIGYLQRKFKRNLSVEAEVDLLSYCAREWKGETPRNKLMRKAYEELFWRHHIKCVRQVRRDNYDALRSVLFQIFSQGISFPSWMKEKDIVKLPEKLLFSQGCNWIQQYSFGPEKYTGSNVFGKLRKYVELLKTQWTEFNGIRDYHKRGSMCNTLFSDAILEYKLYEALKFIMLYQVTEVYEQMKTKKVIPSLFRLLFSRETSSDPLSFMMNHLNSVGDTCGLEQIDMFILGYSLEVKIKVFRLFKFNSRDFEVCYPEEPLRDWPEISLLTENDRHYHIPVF
Summary of the method: as §1

[7] = target: OTUB1 (UniProt Q96FW1)
Summary of the method: as §1

[8] = target: T4, OTUD4 (UniProt Q01804)
T4 sequence (whole entry): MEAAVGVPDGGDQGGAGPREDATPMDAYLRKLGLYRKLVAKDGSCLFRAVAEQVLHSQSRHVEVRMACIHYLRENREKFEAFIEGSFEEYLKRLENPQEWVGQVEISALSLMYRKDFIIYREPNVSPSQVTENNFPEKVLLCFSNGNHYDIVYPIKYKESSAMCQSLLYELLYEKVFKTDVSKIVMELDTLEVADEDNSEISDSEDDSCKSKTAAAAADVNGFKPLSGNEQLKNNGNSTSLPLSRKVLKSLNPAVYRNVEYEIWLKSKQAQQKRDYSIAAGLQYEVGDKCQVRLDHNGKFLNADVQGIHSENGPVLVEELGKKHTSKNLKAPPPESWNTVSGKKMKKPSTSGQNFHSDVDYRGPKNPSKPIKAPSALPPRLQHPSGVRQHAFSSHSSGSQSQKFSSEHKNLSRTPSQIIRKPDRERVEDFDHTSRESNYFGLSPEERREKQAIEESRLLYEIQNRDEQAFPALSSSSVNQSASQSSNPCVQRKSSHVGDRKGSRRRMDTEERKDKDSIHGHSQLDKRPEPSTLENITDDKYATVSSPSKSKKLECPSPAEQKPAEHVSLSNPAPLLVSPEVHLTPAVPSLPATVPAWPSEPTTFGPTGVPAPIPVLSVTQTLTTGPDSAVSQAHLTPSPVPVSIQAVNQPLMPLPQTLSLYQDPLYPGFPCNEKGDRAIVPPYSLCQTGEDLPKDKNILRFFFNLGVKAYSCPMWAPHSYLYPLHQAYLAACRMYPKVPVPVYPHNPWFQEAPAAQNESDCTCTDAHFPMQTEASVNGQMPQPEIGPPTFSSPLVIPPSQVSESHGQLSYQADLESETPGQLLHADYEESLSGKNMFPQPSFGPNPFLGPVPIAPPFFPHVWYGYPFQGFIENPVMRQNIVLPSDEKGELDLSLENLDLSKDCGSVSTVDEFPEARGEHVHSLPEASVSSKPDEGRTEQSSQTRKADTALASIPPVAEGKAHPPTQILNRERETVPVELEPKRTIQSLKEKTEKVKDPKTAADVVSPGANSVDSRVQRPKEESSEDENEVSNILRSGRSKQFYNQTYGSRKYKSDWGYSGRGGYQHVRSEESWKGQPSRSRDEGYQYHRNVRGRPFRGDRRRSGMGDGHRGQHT
Summary of the method: as §1

[9] = target: T5, OTUD5 (UniProt Q96G74)
T5 sequence (whole entry): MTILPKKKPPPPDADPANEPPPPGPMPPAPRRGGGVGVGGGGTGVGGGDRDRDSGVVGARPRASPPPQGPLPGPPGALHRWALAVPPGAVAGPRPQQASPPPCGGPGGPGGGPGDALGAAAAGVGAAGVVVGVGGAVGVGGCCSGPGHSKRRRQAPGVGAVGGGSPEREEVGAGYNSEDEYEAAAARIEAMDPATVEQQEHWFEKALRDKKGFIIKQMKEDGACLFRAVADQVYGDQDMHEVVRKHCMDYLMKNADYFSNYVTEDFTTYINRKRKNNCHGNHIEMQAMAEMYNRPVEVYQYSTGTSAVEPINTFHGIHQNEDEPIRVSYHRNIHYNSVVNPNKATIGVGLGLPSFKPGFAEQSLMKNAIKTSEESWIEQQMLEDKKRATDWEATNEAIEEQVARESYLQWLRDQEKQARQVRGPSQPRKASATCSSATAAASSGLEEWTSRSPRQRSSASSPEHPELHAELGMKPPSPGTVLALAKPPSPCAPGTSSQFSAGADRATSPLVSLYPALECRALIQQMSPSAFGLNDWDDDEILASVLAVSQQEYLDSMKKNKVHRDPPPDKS
Summary of the method: as §1

Measured: log2 ratio of Biotin-Ahx-Ub-VS probe labelling

Chain of EIF3F (O00303 whole entry): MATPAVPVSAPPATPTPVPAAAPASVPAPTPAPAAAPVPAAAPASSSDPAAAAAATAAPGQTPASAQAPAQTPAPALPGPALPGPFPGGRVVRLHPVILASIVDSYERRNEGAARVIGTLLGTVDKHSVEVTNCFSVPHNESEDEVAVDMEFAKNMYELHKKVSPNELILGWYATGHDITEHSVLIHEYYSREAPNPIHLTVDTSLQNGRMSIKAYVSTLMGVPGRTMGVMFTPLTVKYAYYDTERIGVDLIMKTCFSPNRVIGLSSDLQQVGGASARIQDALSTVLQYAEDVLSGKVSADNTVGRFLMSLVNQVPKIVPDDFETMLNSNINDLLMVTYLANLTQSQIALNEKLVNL
Chain of EIF3H (O15372 whole entry): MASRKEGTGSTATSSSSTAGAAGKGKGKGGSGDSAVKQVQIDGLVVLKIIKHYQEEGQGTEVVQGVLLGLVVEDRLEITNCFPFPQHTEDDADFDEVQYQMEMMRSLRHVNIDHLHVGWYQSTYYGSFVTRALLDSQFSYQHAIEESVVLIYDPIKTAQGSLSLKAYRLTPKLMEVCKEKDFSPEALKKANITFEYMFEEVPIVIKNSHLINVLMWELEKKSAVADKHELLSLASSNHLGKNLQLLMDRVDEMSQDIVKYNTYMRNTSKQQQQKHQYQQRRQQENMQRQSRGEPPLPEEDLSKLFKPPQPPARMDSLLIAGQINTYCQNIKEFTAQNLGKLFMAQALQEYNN
Chain of OTUB1 (Q96FW1 whole entry): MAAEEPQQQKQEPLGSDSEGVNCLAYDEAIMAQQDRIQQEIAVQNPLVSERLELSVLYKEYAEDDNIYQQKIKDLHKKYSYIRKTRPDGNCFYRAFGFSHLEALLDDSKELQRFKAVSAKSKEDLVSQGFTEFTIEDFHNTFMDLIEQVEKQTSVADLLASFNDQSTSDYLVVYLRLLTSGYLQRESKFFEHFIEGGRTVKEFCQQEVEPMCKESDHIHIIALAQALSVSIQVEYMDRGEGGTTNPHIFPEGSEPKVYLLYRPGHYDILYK
Chain of ATXN3 (P54252 whole entry): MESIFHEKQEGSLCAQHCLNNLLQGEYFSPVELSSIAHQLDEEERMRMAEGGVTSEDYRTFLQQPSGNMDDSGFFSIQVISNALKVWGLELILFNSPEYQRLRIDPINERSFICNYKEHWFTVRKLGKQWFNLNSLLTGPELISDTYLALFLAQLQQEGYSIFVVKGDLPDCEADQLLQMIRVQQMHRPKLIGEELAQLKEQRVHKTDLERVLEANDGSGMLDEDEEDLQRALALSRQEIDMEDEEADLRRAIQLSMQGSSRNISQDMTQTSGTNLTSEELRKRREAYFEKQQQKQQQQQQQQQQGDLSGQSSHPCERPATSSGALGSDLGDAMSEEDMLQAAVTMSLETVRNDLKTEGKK

O=C(CCl)N1CC2(CCOCC2)C1
inactive: [1] -0.597 | [2] -0.356 | [3] -0.382 | [4] 0.0073 | [5] 0.061 | [6] -0.00776 | [7] -0.183 | [8] -0.122 | [9] -0.493
